High-throughput results: PubChem BioAssay, The Scripps Research Institute Molecular Screening Center
This is a sample that favours compounds with a hit; in the whole collection about 4.1% have one here.
hcDAF-12 act: H. contortus DAF-12 activation, primary screen; activation, % at 6.8 µM; 1.4% of 370,000 active; AID 652067; HEK293 hcDAF-12 lit1-tk-luc reporter, luminescence; 0% DMSO, 100% Δ7-dafachronic acid;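 active = activation above the mean of all tested compounds plus 3 SD, cut at about 5.5% in these data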;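 also: 100% = response to 3 µM Δ7-dafachronic acid high control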
DAX1 inh-1: inhibits human nuclear receptor DAX1 | P51843 | HEK293 Gal4-DAX1 luciferase reporter, luminescence | inhibition, % at 6.75 µM | 0.99% of 340,000 active | AID 504766;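 active = inhibition above the mean over all tested compounds plus 3 SD, cut at about 4.2% in these data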;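 also: 0% = DAX1-transfected cells with DMSO and 100% = empty-vector control cells with DMSO; inhibition shows as a rise in luminescence from relieved DAX1 repression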
DAX1 inh-2: DAX1 (NR0B1) inhibition, primary screen; AID 652010; 1.1% of 370,000 active; HEK293T StAR-luciferase reporter, SF-1/DAX-1 repression relief; inhibition, % at 6.8 µM;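 active = inhibition above the mean over all tested compounds plus 3 SD, cut at about 3.6% in these data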;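 also: 0% = DAX-1 cells with DMSO and 100% = cells lacking DAX-1 with DMSO; higher inhibition means more luminescence from relief of DAX-1 repression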
hgDAF12 agonist: activates the H. glycines DAF-12 receptor ligand-binding domain; HEK293 GAL4-hgDAF12 UAS-luciferase reporter, agonist luminescence; normalized to butyrate control; activation, % at 6.8 µM; 1.8% of 370,000 active;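 active = activation above a cutoff set at the mean of all screened compounds plus 3 SD, cut at about 10% in these data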;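 also: 0% = DMSO wells and 100% = sodium butyrate wells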
ssDAF-12 act: S. stercoralis DAF-12 activation, primary screen | HEK293 ssDAF-12/GRIP1 lit1-tk-luc reporter, luminescence; % of 3 µM dafachronic acid response | 1% of 370,000 active | activation, % at 6.8 µM;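 active = activation above the mean over all tested compounds plus 3 SD, cut at about 0.9% in these data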;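 also: 0% = DMSO-only wells and 100% = 3 µM delta7-dafachronic acid wells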
hgDAF12 ag: hgDAF-12 agonism, confirmation assay | AID 743050 | activation, % at 6.8 µM | shares compounds with hgDAF12 agonist | HEK293 GAL4-hgDAF12 luciferase reporter, agonist mode; percent of butyrate response | 80% of 3,300 active;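 active = mean activation over triplicate wells above the hit cutoff derived from the earlier primary screen, cut at about 11% in these data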;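 also: 0% = DMSO low control and 100% = 2 mM sodium butyrate high control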
LXRb DAF12 ctr: activates human LXR-beta, counter-screen for DAF-12 agonists; AID 743051; HEK293 Gal4-LXR luciferase reporter, 24 h; activation, % at 6.8 µM; shares compounds with hgDAF12 agonist; 3,300 tested, under 10 active;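 active = mean activation of the triplicate above a set limit carried over from the primary screen, none filed active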
Target sequence (P55055 whole entry, looked up, the tested form may be a part): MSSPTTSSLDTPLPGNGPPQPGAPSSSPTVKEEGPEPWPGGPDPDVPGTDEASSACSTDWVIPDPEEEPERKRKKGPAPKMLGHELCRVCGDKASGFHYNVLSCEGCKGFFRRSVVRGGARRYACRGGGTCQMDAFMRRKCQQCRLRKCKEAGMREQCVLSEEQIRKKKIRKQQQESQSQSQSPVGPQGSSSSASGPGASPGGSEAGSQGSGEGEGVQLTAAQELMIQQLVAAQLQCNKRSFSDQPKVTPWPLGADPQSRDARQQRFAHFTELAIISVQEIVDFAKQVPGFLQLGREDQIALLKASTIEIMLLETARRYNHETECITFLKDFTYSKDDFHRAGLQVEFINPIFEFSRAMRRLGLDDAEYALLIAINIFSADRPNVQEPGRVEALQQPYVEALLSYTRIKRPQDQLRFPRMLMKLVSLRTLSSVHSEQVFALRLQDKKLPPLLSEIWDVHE
* marks the source's active call; other numbers are inactive results; x = no result shown.

SMILES	hcDAF-12 act	DAX1 inh-1	DAX1 inh-2	hgDAF12 agonist	ssDAF-12 act	hgDAF12 ag	LXRb DAF12 ctr
CC(OC(=O)c1ccc2c(c1)C(=O)N(Cc1ccncc1)C2=O)C(=O)Nc1cccc(Cl)c1Cl (centres undefined)	3	1	0	-1	-1	x	x
O=C(c1ccccc1)n1ccc2ccc(-c3ccc4ccn(C(=O)c5ccccc5)c4c3)cc21	2	x	0	1	0	x	x
Cc1ccc(-c2nc3ccc(Cl)cc3n2OC(C)C(=O)O)cc1 (centres undefined)	4	2	3	23*	0	13*	1
O=c1/c(=C\c2ccc3c(c2)OCO3)sc2n1CCCN=2	3	4.6*	3	19*	0	14*	1
COc1ccc(Nc2nc(N)nc(CSC(=S)N3CCCCC3)n2)cc1	0	4	0	8	-1	x	x
Cc1ccc(-c2nc3ncccn3c2NC(=O)c2cccc(C)c2)cc1	-2	x	0	1	-1	x	x
COc1cc(/C=N/N2CCOCC2)ccc1OCc1ccccc1	2	1	1	18*	0	3	0
CCOC(=O)c1sc(NC(=S)NC(=O)c2ccccc2)nc1C	5.9*	2	3	16*	0	12*	0
Cc1ccc(-c2cc(C(=O)N/N=C/c3c[nH]c4ccccc34)[nH]n2)cc1	0	-2	-2	14*	-1	6	0
Nc1cc(Cl)nc(N/N=C/c2c(O)ccc3ccccc23)n1	4	3	2	15*	0	10	1
C/C(=N\Nc1nncc2ccccc12)c1ccc(OCC(=O)N(C)C)cc1	5	1	2	16*	0	4	0
COc1cccc(CNS(=O)(=O)c2ccccc2Br)c1	1	x	-1	6	-1	x	x
O=C(COc1ccccc1[N+](=O)[O-])Nc1ccc(Br)cc1	3	6.8*	3	16*	1	11*	0
C(=C\c1nnc2c3ccccc3ncn12)/c1ccccc1	6.1*	-2	1	15*	2.5*	18*	1
CN1CC=C(c2ccc(C(F)(F)F)cc2)N(c2ccccc2)C1=O	3	x	0	0	-1	x	x
COC(=O)C[C@@H]1CC[C@@H]2[C@H](COc3ccc(NC(=O)c4cccc(OC)c4)cc3C(=O)N2C)O1	-1	x	0	-2	-1	x	x
O=c1[nH]c(CSc2ccccn2)nc2ccccc12	2	1	3.6*	18*	0	14*	1
CCCCNc1ncnc2c1cnn2-c1ccccc1	3	-1	0	20*	0	17*	1
COc1ccc(-c2c(C)nc3c(-c4ccccn4)cnn3c2N)cc1	5	1	3	14*	0	11*	1
Clc1ccccc1-c1nnc(-c2ccccc2Cl)o1	5	2	3	15*	-1	17*	1
C/C(=N\NC(=O)COc1ccccc1[N+](=O)[O-])c1cccs1	4	0	2	15*	0	11*	0
O=C1C(C=NCCCN2CCCC2=O)=C(O)c2ccccc21	4	2	2	19*	0	7	0
COc1c(C)cccc1C(=O)Nc1ccc(N2CCOCC2)c(Cl)c1	4	2	3	21*	1	15*	1
Cc1csc(NC(=O)c2ccc(Cl)cc2[N+](=O)[O-])n1	1	1	1	14*	0	11*	0
COC(=O)C1CN(C2CCCC2)CCS(=O)(=O)N1Cc1ccc(C)cc1 (centres undefined)	-2	x	-2	-1	-2	x	x
SMILES	hcDAF-12 act	DAX1 inh-1	DAX1 inh-2	hgDAF12 agonist	ssDAF-12 act	hgDAF12 ag	LXRb DAF12 ctr
CCCCS(=O)(=O)N1CCCc2nc(-c3ccc(OC)cc3)ccc21	-1	x	-1	-1	-1	x	x
COC(=O)[C@]12C[C@H](CC(=O)NCCCCc3ccccc3)C(=O)N(CCc3ccc(OC)c(OC)c3)C1=C[C@H](C1CCCC1)O[C@@H]2C	-2	x	-1	0	-1	x	x
c1ccc(-c2noc(-c3cccnc3)n2)nc1	1	1	3	14*	0	12*	0
COC(=O)Nc1ccc2c(c1)OCO2	0	0	1	5	-1	x	x
Cn1cccc1/C=C1\SC(=O)N(c2ccccc2)C1=O	3	3	2	16*	0	20*	1
O=C(CCCc1ccncc1)c1ccccc1	1	3	1	13*	0	9	0
Cc1ccc(N2CCN(C(=O)c3cn(CC4CCCCC4)nn3)C(C)C2)cc1 (centres undefined)	2	1	4.3*	15*	1.0*	13*	1
CC(C)CN1CCN(Cc2cc3ccccc3[nH]2)CC1CCO (centres undefined)	4	2	0	0	0	x	x
Cc1ccnc(NC(=O)c2cccc(OC(F)F)c2)n1	2	-1	0	4	0	x	x
Cc1ccc(C2NC(=O)c3[nH]nc(-c4ccccc4)c32)cc1 (centres undefined)	0	x	-1	-2	-1	x	x
CC(C)C[C@@H]1NC(=O)[C@@H]2CSCCS(=O)(=O)N2C1=O	-2	x	0	-1	0	x	x
COc1ccc(C(C(=O)NCc2ccccc2)n2c(=O)c(-c3cc4ccccc4[nH]3)nc3ccccc32)cc1 (centres undefined)	3	x	2	4	0	x	x
CSc1ccc(/C=N/NC(=O)c2ccccc2Cl)cc1	4	1	-1	18*	-1	13*	0
CC(C)C[C@H]1CN([C@@H](Cc2ccccc2)CN2CCC[C@H]2CN2C(=O)C(=O)NC[C@@H]2Cc2ccccc2)C(=O)C(=O)N1CC1CCCCCC1	-1	x	0	-3	0	x	x
O=C(Nc1cccc(Br)c1)OC1CC2CC1[C@H]1CCCCN1C2 (some centres undefined)	0	x	-1	-1	0	x	x
COc1ccc(C(=O)C2CCCN(Cc3cc(C)c(O)c(C)c3)C2)c(OC)c1 (centres undefined)	0	1	-1	0	-1	x	x
C/C(=N\Nc1nccnc1Cl)c1ccc([N+](=O)[O-])cc1	4	1	2	15*	1	2	0
CC1CCC(NC(=O)Cn2c(=O)[nH]c3ccsc3c2=O)CC1 (centres undefined)	1	2	0	3	-1	x	x
CC(C)[C@H](NC(=O)OC(C)(C)C)c1cc(C(=O)NCCO)c(N)s1	0	x	0	-3	-1	x	x
CCC[C@H]1[C@@H](OC(=O)N2CCCC2)CC[C@@]23CCCN2C(=O)CCC[C@@H]13	-2	x	x	3	-1	x	x
Cc1cc(C)cc(OCC(C)CN2CCC(C(O)(c3ccccc3)c3ccccc3)CC2)c1 (centres undefined)	-2	x	0	-1	0	x	x
CCOC(=O)c1sc(NC(=O)Nc2ccc(F)cc2)nc1C	4	2	3.7*	17*	0	23*	1
C=CCOc1c(Br)cc(CNc2ccc(NC(=O)CCC)cc2)cc1OCC	-1	-1	0	2	0	x	x
